Measured values: PubChem BioAssay (EPA / NIEHS)
Records with an inconclusive call do not appear. Calls of active or inactive are those of the source. Rule for the calls, unless noted: active = hit-call score of the fitted dose curve at least 0.9, where 1 is the maximum; inactive = score below 0.9.

Key:
[1] = CCTE_Shafer_MEA_acute_AB: CCTE's Alamar Blue Assay for Cytotoxicity in the Neural Acute Assay, Shafer Lab (AID 2284069; active = hit-call score of the fitted dose curve at least 0.9, where 1 is the maximum;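 note: active compounds lower the viability signal compared with DMSO wells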)
How it was run: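 Cytotoxicity endpoint for acute MEA exposures of primary rat cortical neurons on day 13 or 15. Resazurin reduction is read fluorescently at 544/590 nm, with DMSO as the negative-control baseline.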

[2] = tested on: DIO2 (gene 1734); test: CCTE_GLTED_hDIO2: CCTE's human Deiodinase 2 (DIO2) Inhibition Assay, Great Lakes Toxicology and Ecology Division (GLTED) Lab (AID 2284050; active = hit-call score of the fitted dose curve at least 0.9, where 1 is the maximum)
How it was run: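 Cell-free human DIO2 enzyme was incubated with test chemical for 3 h; iodide liberated from substrate was then quantified by the Sandell-Kolthoff reaction (absorbance), run in triplicate. Loss of signal versus DMSO baseline indicated inhibition.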

[3] = tested on: DIO3 (gene 1735); test: CCTE_GLTED_hDIO3: CCTE's human Deiodinase 3 (DIO3) Inhibition Assay, Great Lakes Toxicology and Ecology Division (GLTED) Lab (AID 2284055; active = hit-call score of the fitted dose curve at least 0.9, where 1 is the maximum;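 note: potency is for inhibition seen as loss of released iodide signal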)
How it was run: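 Cell-free assay with human DIO3 enzyme produced by adenovirus expression; enzyme incubated with test chemical for 3 hours. Liberated iodide then measured by Sandell-Kolthoff absorbance; loss of signal versus DMSO baseline indicates inhibition, run in triplicate.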

[4] = molecular target: Estrogen receptor (Homo sapiens) (UniProt P03372); test: CCTE_Deisenroth_AIME_384WELL_LUC_Inactive: CCTE's 384-well Estrogen Receptor Transactivation Assay without AIME metabolic competence (ERTA luciferase; metabolism negative), Deisenroth Lab (AID 2284038; active = hit-call score of the fitted dose curve at least 0.9, where 1 is the maximum;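 note: VM7Luc4E2 breast cells given medium preincubated 2 h with S9-free microspheres; hits raise estrogen receptor luciferase signal so potencies reflect agonists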)
Estrogen receptor (Homo sapiens), sequence (P03372 whole entry, looked up): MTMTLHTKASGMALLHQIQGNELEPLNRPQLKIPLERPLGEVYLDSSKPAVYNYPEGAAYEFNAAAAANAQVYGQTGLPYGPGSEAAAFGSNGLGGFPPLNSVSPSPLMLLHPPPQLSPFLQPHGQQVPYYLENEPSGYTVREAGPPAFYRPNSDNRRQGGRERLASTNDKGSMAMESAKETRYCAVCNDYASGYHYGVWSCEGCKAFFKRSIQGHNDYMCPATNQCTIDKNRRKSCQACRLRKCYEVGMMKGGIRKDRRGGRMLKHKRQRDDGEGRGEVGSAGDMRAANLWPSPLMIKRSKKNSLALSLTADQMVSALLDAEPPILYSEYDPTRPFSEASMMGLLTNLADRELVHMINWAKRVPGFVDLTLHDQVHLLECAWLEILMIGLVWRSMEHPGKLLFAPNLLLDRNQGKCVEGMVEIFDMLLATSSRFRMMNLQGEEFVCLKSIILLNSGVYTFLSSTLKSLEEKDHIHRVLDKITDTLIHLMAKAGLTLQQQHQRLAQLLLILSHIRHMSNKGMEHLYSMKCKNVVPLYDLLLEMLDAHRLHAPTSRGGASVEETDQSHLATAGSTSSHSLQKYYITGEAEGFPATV
How it was run: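 Chemicals (10-point series, 0.002 - 200 uM) were incubated 2 hours with alginate-water microsphere lids lacking S9, then the conditioned medium was transferred to VM7Luc4E2 breast cells for 24 hour. Luciferase induction was read by bioluminescence, fitted upward relative to 17beta-estradiol.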

[5] = CCTE_Deisenroth_AIME_384WELL_CTox_Inactive: Cytotoxicity Assessment (CTOX) in CCTE's 384-well Estrogen Receptor Transactivation Assay without AIME metabolic competence (metabolism negative), Deisenroth Lab (AID 2284039; active = hit-call score of the fitted dose curve at least 0.9, where 1 is the maximum;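 note: cell viability via live-cell protease substrate cleaved to fluorescent probe; cells exposed 24 h to medium preincubated 2 h with alginate-water beads without S9; loss of fluorescence signal means loss of viability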)
How it was run: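 Fluorescence from a live-cell protease substrate, read after 24 h in VM7Luc4E2 cells, indicated viability. Test medium came from a 2 h AIME step without hepatic S9 (alginate-water microspheres); concentrations spanned 0.002 - 200 uM, single technical replicate per run.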

[6] = CCTE_Shafer_MEA_dev_active_electrodes_number: CCTE's Neural Network Formation Assay for Number of Active Electrodes, Shafer Lab (AID 2284040; active = hit-call score of the fitted dose curve at least 0.9, where 1 is the maximum)
How it was run: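 Rat cortical primary cultures, 1.5 x 10^5 cells/well, PEI-coated MEA, laminin drop. Continuous exposure DIV 0–12; full media/compound change DIV 5, 9. Readout: electrodes with mean firing ≥5 spikes/min; AUC across days; loss vs DMSO.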

[7] = CCTE_Shafer_MEA_dev_burst_rate: CCTE's Neural Network Formation Assay for Burst Rate, Shafer Lab (AID 2284042)
How it was run: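 Developmental network assay measuring how 12-day exposure of rat cortical neuron cultures alters bursting on extracellular MEA recordings. Values are AUC of well-mean burst rate across four recording days, relative to DMSO vehicle.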

[8] = CCTE_Shafer_MEA_dev_bursting_electrodes_number: CCTE's Neural Network Formation Assay for Number of Bursting Electrodes, Shafer Lab (AID 2284043; active = hit-call score of the fitted dose curve at least 0.9, where 1 is the maximum)
How it was run: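 Primary rat cortical neurons plated on 16-electrode MEA wells, exposed from day 0 with compound renewed at DIV 5 and 9. Electrodes bursting ≥1 burst per 2 min counted on days 5, 7, 9 and 12; trapezoidal AUC across days, fitted for loss versus DMSO.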

[9] = CCTE_Shafer_MEA_dev_per_burst_interspike_interval: CCTE's Neural Network Formation Assay for Burst Interspike Interval, Shafer Lab (AID 2284044);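 note: mean spike spacing inside bursts as AUC over recordings on days 5 7 9 12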
How it was run: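 Developmental network-formation MEA in primary rat cortical cultures with exposure spanning days 0–12. Within-burst ISI is averaged per well and integrated across recording days by area under the curve, with DMSO as negative control baseline.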

[10] = CCTE_Shafer_MEA_dev_burst_duration_mean: CCTE's Neural Network Formation Assay for Mean Burst Duration, Shafer Lab (AID 2284045)
How it was run: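 Primary rat cortical neurons on 48-well 16-electrode MEA plates, exposed from day 0 with renewal at DIV 5 and 9; spontaneous activity recorded on days 5, 7, 9, 12. Well-mean burst duration across bursting electrodes, collapsed as trapezoidal AUC; DMSO baseline.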

[11] = CCTE_Shafer_MEA_dev_interburst_interval_mean: CCTE's Neural Network Formation Assay for Mean Interburst Interval, Shafer Lab (AID 2284046);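 note: well-mean interburst interval of bursting electrodes as AUC over four recording days; curve fitted for decrease in interburst interval relative to DMSO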
How it was run: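 Network formation assay in primary rat cortical cultures, exposed from DIV 0 to 12. Mean interburst interval per well, integrated as AUC over four recordings.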

[12] = CCTE_Shafer_MEA_dev_inter_network_spike_interval_mean: CCTE's Neural Network Formation Assay for Mean Inter-network Spike Interval, Shafer Lab (AID 2284047)
How it was run: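 Compound was given at plating to primary rat cortical neurons and renewed with full medium changes on DIV 5 and 9. Extracellular activity was recorded on days 5, 7, 9, 12; AUC values were fitted for loss relative to DMSO control.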

[13] = CCTE_Shafer_MEA_dev_network_spike_number: CCTE's Neural Network Formation Assay for Number of Network Spikes, Shafer Lab (AID 2284048)
How it was run: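 Primary rat cortical neurons on PEI/laminin 48-well MEA plates, dosed from plating day 0 for 12 days, renewed at DIV 5 and 9. Network spike counts recorded DIV 5, 7, 9, 12, collapsed as trapezoidal AUC; DMSO baseline.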

[14] = CCTE_Shafer_MEA_dev_network_spike_peak: CCTE's Neural Network Formation Assay for Mean Number of Electrodes in Network Spike, Shafer Lab (AID 2284049)
How it was run: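 Network-spike peak electrode count from recordings on days 5, 7, 9 and 12 was combined as trapezoidal area under the curve. Rat cortical cultures were treated continuously from plating, with compound renewed at each feed (DIV 5, 9); fits versus DMSO.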

[15] = CCTE_Shafer_MEA_dev_spike_duration_mean: CCTE's Neural Network Formation Assay for Mean Spike Duration, Shafer Lab (AID 2284051);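 note: mean network spike duration pooled as area under curve over DIV 5 to 12 recordings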
How it was run: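 With DMSO as baseline, loss of mean network spike duration was scored from extracellular recordings of rat cortical neurons on MEA plates. Exposure spanned plating to DIV 12; the four recording days were collapsed into one AUC value.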

[16] = CCTE_Shafer_MEA_dev_network_spike_duration_std: CCTE's Neural Network Formation Assay for Standard Deviation of Network Spike Duration, Shafer Lab (AID 2284052);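 note: area under curve of spike duration SD across recording days 5 to 12; hits are decreases in network spike duration SD versus DMSO vehicle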
How it was run: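 Developing networks of rat cortical neurons were exposed over twelve days in vitro on 48-well MEA plates. Trapezoidal AUC of recordings (DIV 5–12) was analysed for signal loss relative to DMSO vehicle.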

[17] = CCTE_Shafer_MEA_dev_per_network_spike_spike_number_mean: CCTE's Neural Network Formation Assay for Mean Number of Spikes in a Network Spike, Shafer Lab (AID 2284053)
How it was run: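 First, rat cortical cells (1.5 x 10^5/well) were seeded onto MEA wells; second, dosing began at plating and was refreshed on DIV 5 and 9; finally, network-spike spike counts across DIV 5–12 were summarized as AUC.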

Measured: AC50

O=C(c1ccc(O)cc1)c1ccc(O)cc1O
inactive: [1]

CCCCCCCC/C=C\CCCCCCCC(=O)OCCO
active: [2] 19.5 µM | [3] 14 µM

CCCCC(CC)CCC(CC(C)C)OS(=O)(=O)O (stereo not given)
inactive: [4] | [5]

Nc1ccc(N)c(Cl)c1
inactive: [1]

CCOC(F)(F)C(F)(F)C(F)(F)C(F)(F)F
not listed: [1] | [2] | [3] | [4] | [5]
inactive: all other assays above

FC(F)=C(F)OC(F)(F)C(F)(F)C(F)(F)F
not listed: [1] | [2] | [3] | [4] | [5] | [6] | [8]
inactive: all other assays above

CC/C=C\C/C=C\C/C=C\CCCCCCCC(=O)O
active: [2] 21.2 µM | [3] 13.1 µM

COC(F)(F)C(F)(C(F)(F)F)C(F)(F)F
not listed: [1] | [2] | [3] | [4] | [5]
inactive: all other assays above

O=C(C(Cl)Cl)N1CCOC12CCCCC2
inactive: [4]
active: [5] 19.8 µM

CCCCC/C=C\C/C=C\CCCCCCCC(=O)OC
active: [2] 46 µM | [3] 16.8 µM

CCCCCCCC/C=C\CCCCCCCC(=O)O
active: [2] 79.4 µM | [3] 29.8 µM

CC1(C)S[C@@H]2[C@H](NC(=O)COc3ccccc3)C(=O)N2[C@H]1C(=O)O
not listed: [1] | [2] | [3] | [4] | [5]
inactive: all other assays above
